Experimental data taken from PubChem BioAssay AID2069 (Sanford-Burnham Center for Chemical Genomics, 2009).
Out of some 1,200 compounds screened, about 210 (18%) were called active. No stated cut-off is given here; in the data, active means inhibition above about 30%; inactive means the rest. The list is a sample of the results.

Experiment: fluorescence readout artefact check – biochemical, HTRF, uHTS, artefact control for SUMOylation inhibitor project, confirmation (AID 2069)
Conditions: HTRF interference counterscreen, at 35 µM, stronger effect = higher value

Structure (SMILES) | inhibition
COc1ccccc1Oc1c(C)oc2cc(OC(=O)c3ccco3)ccc2c1=O | 36.7% (active)
Nc1ncnc2c1ncn2C1OC(COP(=O)(O)O)C(O)C1O (configuration not stated) | -7% (inactive)
CCCNC(=O)c1ccc2c(=O)c(O)c(-c3ccsc3)[nH]c2c1 | 46.5% (active)
O=C(NN1C(=O)CSC1=S)C(=O)NN1C(=O)CSC1=S | 32.4% (active)
CCc1nc2sc(C(C)=O)c(N)c2c2c1CCCC2 | 9.65% (inactive)
CCN(CC)CCNS(=O)(=O)c1ccc2c3c(cccc13)C(=O)N2 | 47.2% (active)
COc1ccccc1NC(=O)c1sc2nc(-c3ccco3)ccc2c1N | 26.8% (inactive)
Brc1ccc(C2Nc3cccc4cccc(c34)N2)o1 | -8.65% (inactive)
N=C1/C(=C/c2cccn2Cc2ccc(Cl)cc2)C(=O)N=C2SC=CN12 | 18.8% (inactive)
Cc1onc(-c2ccccc2Cl)c1C(=O)NCc1ccco1 | 11.2% (inactive)
C/C(=N\NC(=O)CNc1cccc2ccccc12)c1ccccc1 | 18% (inactive)
Oc1ccc2ccccc2c1C=NCc1cn2ccsc2n1 | 0.1% (inactive)
CN(C)c1cccc2c(S(=O)(=O)Nc3ccccn3)cccc12 | 20% (inactive)
CC(C)Cn1c(N)c(C(=O)NCc2cccs2)c2nc3ccccc3nc21 | 25.2% (inactive)
O=c1cc2c(=O)oc3cc(O)c(O)oc3c2c(O)c1O | -3.8% (inactive)
O=C(N/N=C/c1ccc(N2CCOCC2)cc1)c1ccccc1NS(=O)(=O)c1cccs1 | 24.1% (inactive)
COc1ccc(-n2c(N)c(C(=O)NCc3ccco3)c3nc4ccccc4nc32)cc1OC | 11.5% (inactive)
O=C(N/N=C/c1ccc(Cl)cc1)c1nc2ccc([N+](=O)[O-])cc2c(=O)[nH]1 | 8.95% (inactive)
NS(=O)(=O)c1ccc(-c2ccc(/C=C3\NC(=S)NC3=O)o2)cc1 | -17.4% (inactive)

Structure (SMILES) | inhibition
O=C(Nc1ccc(N2C(=O)C3C4C=CC(C4)C3C2=O)cc1)Nc1cccnc1 (configuration not stated) | 16.1% (inactive)
O=C1C=C(O)CC(c2ccco2)C1 (configuration not stated) | 5.85% (inactive)
CC(=O)NC1C(=O)N(CCN2CCOCC2)c2ccc(F)cc21 (configuration not stated) | 28.6% (inactive)
CCC(=O)OCCNc1cc(Sc2nccn2C)c2nonc2c1[N+](=O)[O-] | 8.05% (inactive)
CCOC(=O)N1CCN(C(=O)c2cccn3c(=O)c4cc(Cl)ccc4nc23)CC1 | 43.5% (active)
Cc1ccc(C)c(S(=O)(=O)c2c(N)n(/N=C/c3ccco3)c3nc4ccccc4nc23)c1 | -11.7% (inactive)
C=CCn1c(N)c(C(=O)OC(C)(C)C)c2nc3ccccc3nc21 | 32.7% (active)
O=c1c2ccccc2oc2cc(NCCCN3CCOCC3)ccc12 | 57.9% (active)
N#Cc1sc2nc(-c3ccccc3)cc(-c3ccco3)c2c1N | 26.3% (inactive)
COc1ccc(/C=C/c2cc(C(=O)O)c3ccccc3n2)cc1 | 68.2% (active)
COc1cc(/C=C2\C(=O)N(CCC#N)N=C2C)c(Br)cc1OC(C)C | -5.4% (inactive)
COc1ccc(-n2c(NC(=O)c3ccc(Br)o3)c(C#N)c3nc4ccccc4nc32)cc1 | 12.1% (inactive)
COc1ccc(/C=N/N=C2/CC(C)(C)Cc3n[nH]c(=O)cc32)cc1 | 0.85% (inactive)
O=C(O)c1ccc(N2N=C(c3ccccc3)CC2c2ccccc2)cc1 (configuration not stated) | 60.1% (active)
O=C(Cc1ccccc1)Nc1nnc(-c2ccco2)s1 | 13.9% (inactive)
O=[N+]([O-])c1cc([N+](=O)[O-])c2nonc2c1Nc1ccc(O)cc1 | -10.7% (inactive)
NS(=O)(=O)c1ccc(NC(=O)c2ccc(-c3ccccc3)cc2)cc1 | -3.1% (inactive)
CC(C)C(=O)Nc1cccc(C(=O)NCc2ccc3c(c2)OCO3)c1 | -4.7% (inactive)
COc1cc2c(C#N)c(N3CCCCC3)nc(N)c2c(N)n1 | 25.2% (inactive)

Structure (SMILES) | inhibition
CN(C)C=Nc1ccc2nn(-c3ccccc3)nc2c1 | 58.8% (active)
Cc1c(C)c2cc(Cl)c(O)c(CN3CCN(C)CC3)c2oc1=O | 30.6% (active)
NC(=O)c1sc2nc(-c3ccco3)ccc2c1N | 41.8% (active)
CC(C)(C)c1cnnn1-c1cccc([N+](=O)[O-])c1 | 6.3% (inactive)
Cc1ccc(C)c(S(=O)(=O)C(C#N)c2nc3ccccc3nc2N2CCCC2)c1 (configuration not stated) | 1.8% (inactive)
CN1CCCc2cc3c(C(F)(F)F)cc(=O)oc3nc21 | 57.5% (active)
COc1cccc(NC(=O)Nc2nnc(-c3ccccc3SCc3ccccc3)s2)c1 | 2.35% (inactive)
CC(=O)c1ccc2cccc3c2c1N=CN3C | -3.4% (inactive)
N#C/C(=C\c1ccc(O)c(O)c1)C(=O)Nc1cccc2ncccc12 | 8.1% (inactive)
O=C(Nc1nnc(-c2ccccc2SCc2ccccc2)s1)Nc1ccccc1F | 6.45% (inactive)
C=C(C)[C@@H]1CC[C@]2(C(=O)O)CC[C@]3(C)[C@H](CC[C@@H]4[C@@]5(C)CC[C@H](O)C(C)(C)[C@@H]5CC[C@]43C)[C@@H]12 | 5.35% (inactive)
NN1C(=O)/C(=C\c2ccco2)SC1=S | 4.75% (inactive)
CC(=O)c1ccc(-c2ccc(/C=C(/Sc3n[nH]c(C)n3)C(=O)O)o2)cc1 | -9.75% (inactive)
CCN(Cc1cc(=O)n2ccsc2n1)c1cccc2ccccc12 | 1.45% (inactive)
COc1ccc(C(c2c(C)[nH]n(-c3ccccc3)c2=O)c2c(C)[nH]n(-c3ccccc3)c2=O)cc1OC | 13.3% (inactive)
Cc1ccc(NC(=O)CN2C(=O)S/C(=C/c3ccc(O)c([N+](=O)[O-])c3)C2=O)cc1C | -1.6% (inactive)
O=C(NCc1ccccc1)Nc1cccn(Cc2ccccc2Cl)c1=O | 1.3% (inactive)
CCC(NC(=O)Cc1c(C)c2c(cc(C)c3c(C)c(C)oc32)oc1=O)C(=O)O (configuration not stated) | 51.6% (active)
Cc1c(CC(=O)O)c(=O)oc2c(C)c(OCc3ccccc3Br)ccc12 | -1.95% (inactive)
